Common to all, as to set-up: species or system human, MV4-11 + K-562 + COLO205 + SK-N-BE2 + OVCAR-8
Test [1] concerns NQO1. To be noted: read-out: apparent Kd, n = 1.
Test [2] concerns CSNK1A1. The conditions noted are these: read-out: apparent Kd, n = 1.
For test [3], the system named is BUB1. The conditions noted are these: read-out: apparent Kd, n = 1.
The subject of test [4] is MAP2K1. To be noted: read-out: apparent Kd, n = 1.
Test [5] has as its system EPHA2. The conditions noted are these: read-out: apparent Kd, n = 1.
Test [6] concerns EPHA4. The conditions noted are these: read-out: apparent Kd, n = 1.
Test [7] has as its system EPHB1. To be noted: read-out: apparent Kd, n = 1.
In test [8] the test system is EPHB2. The conditions noted are these: read-out: apparent Kd, n = 1.
In test [9] the test system is EPHB4. To be noted: read-out: apparent Kd, n = 1.
In test [10] the test system is MAPKAPK2. The conditions noted are these: read-out: apparent Kd, n = 1.
Test [11] deals with TGFBR2. The conditions noted are these: read-out: apparent Kd, compound concentrations: 100 nM and 1000 nM (sheet 'Samples'), n = 1.
Test [12] relates to PIK3CD. The conditions noted are these: read-out: apparent Kd; compound concentrations: 100 nM and 1000 nM (sheet 'Samples'), CATDS: 3.4664155585902003E-2; n = 1.
In test [13] the test system is PRKD3. To be noted: read-out: apparent Kd, compound concentrations: 100 nM and 1000 nM (sheet 'Samples'), n = 1.
Test [14] concerns TAOK1. To be noted: read-out: apparent Kd, n = 1.
The subject of test [15] is CSNK1D. To be noted: read-out: apparent Kd, n = 1.
Test [16] has as its system MAP4K5. The conditions noted are these: read-out: apparent Kd, n = 1.
Test [17] deals with NLK. The conditions noted are these: read-out: apparent Kd; compound concentrations:100 nM and 1000 nM (sheet 'Samples'); n = 1.
Setting [18] is: compound concentrations:100 nM and 1000 nM (sheet 'Samples').

Read-outs that look alike come from different tables or passages of the source.

Among the data in PMC11062922 (Nature Chemical Biology, 2023) are potency estimated from few doses values, retold here.

In the case of `Cl.Cl.Cl.c1ccc(Oc2ccc(Nc3ccnc4cc(-c5ccc(CN6CCNCC6)o5)ccc34)cc2)nc1.c1ccc(Oc2ccc(Nc3ccnc4cc(-c5ccc(CN6CCNCC6)o5)ccc34)cc2)nc1` [GW567142A], in test [1] (compound concentrations: 100 nM and 1000 nM (sheet 'Samples'), CATDS: 1.8216900253795E-2), the potency estimated from few doses was 1580 nM.
For the molecule `Cc1cccc(-c2cc(-c3c[nH]nc3-c3ccccn3)ccn2)c1` [GW679395X], in [2] (setting [18]), the potency estimated from few doses was 1810 nM.
As for `CS(=O)(=O)Cc1ccc(Nc2nccc(-c3c(-c4cccc(NC(=O)C5CCCCC5)c4)nn4ncccc34)n2)cc1` [GSK350559A], the values for the potency estimated from few doses in test [3] (setting [18]) and in test [4] (setting [18]) were 267 nM and 2430 nM, respectively.
Turning to `Cc1ccc(O)cc1Nc1ccnc2cc(-c3ccccn3)ccc12.Cl` [GW440139A], the potency estimated from few doses is 529 nM in [5] (compound concentrations: 100 nM and 1000 nM (sheet 'Samples'), CATDS: 2.9853649287190101E-2); 81.6 nM in [6] (compound concentrations: 100 nM and 1000 nM (sheet 'Samples'), CATDS: 5.0335970342337201E-2); 67.7 nM in [7] (compound concentrations: 100 nM and 1000 nM (sheet 'Samples'), CATDS: 5.4162955802276501E-2); 52 nM in [8] (compound concentrations: 100 nM and 1000 nM (sheet 'Samples'), CATDS: 6.0515406545195598E-2); 20.9 nM in test [9] (compound concentrations: 100 nM and 1000 nM (sheet 'Samples'), CATDS: 9.4734389919906598E-2); 1570 nM in test [10] (compound concentrations: 100 nM and 1000 nM (sheet 'Samples'), CATDS: 2.53755109568197E-2). Besides, the potency estimated from few doses in test [11] (CATDS: 0.155660799519896) is 9.12 nM.
For the molecule `CN1C(=O)c2ccccc2N(C)c2nc(Nc3cnn(C4CCNCC4)c3)ncc21` [XMD-17-51], the potency estimated from few doses in test [12] is 111 nM; in test [13] (CATDS: 1.40532268775709E-2), 1650 nM; in test [14] (compound concentrations: 100 nM and 1000 nM (sheet 'Samples'), CATDS: 5.6290782434041703E-2), 40.7 nM; in test [11] (CATDS: 1.41245865647958E-2) it was 1610 nM.
`COc1ccc(Nc2nccc(N3CCC(NC(=O)Nc4ccc5c(c4)OCO5)C3)n2)cc1` (stereo not drawn) [GSK1379745A]: the potency estimated from few doses in test [2] (compound concentrations: 100 nM and 1000 nM (sheet 'Samples'), CATDS: 4.3569659230054097E-2) was 1260 nM; in [15] (compound concentrations: 100 nM and 1000 nM (sheet 'Samples'), CATDS: 3.4846409929325597E-2), 2080 nM; in test [4] (compound concentrations: 100 nM and 1000 nM (sheet 'Samples'), CATDS: 3.9281553351087697E-2), 1560 nM; in test [1] (compound concentrations: 100 nM and 1000 nM (sheet 'Samples'), CATDS: 4.3711719751433897E-2) it was 1250 nM; in test [14] (compound concentrations: 100 nM and 1000 nM (sheet 'Samples'), CATDS: 4.1153987901417902E-2), 1410 nM.
Turning to `CC(C)c1nc(-c2cccc(NS(=O)(=O)c3ccccc3)c2)c(-c2ccnc(Nc3ccc4c(c3)CN(C)CC4)n2)s1` [GSK1649598A], the potency estimated from few doses in [3] (compound concentrations: 100 nM and 1000 nM (sheet 'Samples'), CATDS: 1.7014993428197001E-2) is 579 nM; in [16] (compound concentrations: 100 nM and 1000 nM (sheet 'Samples'), CATDS: 1.3446008257637299E-2), 1320 nM; in test [13] (CATDS: 3.0357950556932599E-2), 152 nM; in [14] (compound concentrations: 100 nM and 1000 nM (sheet 'Samples'), CATDS: 1.55271176192178E-2), 769 nM.
As for `CNc1nccc(-c2c(-c3ccc(F)cc3)ncn2C2CCN(C)CC2)n1` [SB-222903], the potency estimated from few doses is 1920 nM in test [3] (setting [18]); 139 nM in test [2] (setting [18]); 11.1 nM in test [15] (setting [18]); 49 nM in test [10] (setting [18]); 19.1 nM in test [17].
On to `COc1ccc(-c2nc3n(c2-c2ccncc2)CCC3)cc1.COc1ccc(-c2nc3n(c2-c2ccncc2)CCC3)cc1.O=S(=O)(O)O.O=S(=O)(O)O` [SKF-104493-B2], for which the potency estimated from few doses was 2400 nM in test [4] (compound concentrations: 100 nM and 1000 nM (sheet 'Samples'), CATDS: 9.8642022165156204E-2); 867 nM in test [10] (compound concentrations: 100 nM and 1000 nM (sheet 'Samples'), CATDS: 0.15746092707453499).
On to `COc1cc2ncn(-c3cc(OCc4cccs4)c(C(N)=O)s3)c2cc1OC` [GSK312948A], for which the potency estimated from few doses in [16] (setting [18]) was 116 nM.
Consider `Cl.Cn1c(=O)c(Cc2ccc(F)cc2F)cc2cnc(NC3CCOCC3)nc21` [RO3308757-001], for which the potency estimated from few doses in test [5] (setting [18]) was 1130 nM; in test [6] (setting [18]), 743 nM; in test [7] (setting [18]), 541 nM; in test [8] (setting [18]), 364 nM; in test [9] (setting [18]), 268 nM; in [10] (setting [18]), 669 nM.
`Fc1ccc(-c2c(-c3ccncc3)[nH]c3nccnc23)cc1` [RO1155697-000]: the potency estimated from few doses was 1970 nM in test [3] (setting [18]); 667 nM in test [2] (setting [18]); 8.23 nM in test [15] (setting [18]); 1590 nM in [1] (setting [18]); 1150 nM in test [14] (setting [18]).
As for `Cn1cc(-c2cnc(N)c3c(-c4ccc5c(c4)CCN5C(=O)Cc4ccccc4)csc23)cn1` [GSK2593074A], in [16] (setting [18]), the potency estimated from few doses was 302 nM.
For the molecule `Cc1cc(O)cc(C)c1/C=C/c1cncc(-c2nn[nH]n2)c1.Cl` [GW441806A], the potency estimated from few doses in test [5] (compound concentrations: 100 nM and 1000 nM (sheet 'Samples'), CATDS: 4.6112446535010898E-2) is 1310 nM.
With `Cc1ccc(O)cc1Nc1ccnc2ccc(C(C)(C)C)cc12` [GW856805X], the potency estimated from few doses was 18.5 nM in test [5] (compound concentrations: 100 nM and 1000 nM (sheet 'Samples'), CATDS: 8.0596912814025104E-2); 22 nM in test [6] (compound concentrations: 100 nM and 1000 nM (sheet 'Samples'), CATDS: 7.4195620286495498E-2); 25.7 nM in test [7] (compound concentrations: 100 nM and 1000 nM (sheet 'Samples'), CATDS: 6.9197667639957702E-2); 29.3 nM in test [8] (compound concentrations: 100 nM and 1000 nM (sheet 'Samples'), CATDS: 6.5287043089823998E-2); 9.72 nM in test [9] (compound concentrations: 100 nM and 1000 nM (sheet 'Samples'), CATDS: 0.113366992887299); 130 nM in [11] (CATDS: 3.9995494154685202E-2).
